D1 potentiator = enhances dopamine response at the human D1 receptor; P21728; HEK293 TREx D1 cells, calcium flux, dopamine EC20 potentiation; potentiation, % at 10 µM; 360,000 tested, 0.036% active; AID 504651; in the data active means potentiation above about 30%; further: 0% is about no effect
DRD3 agonist = activates the human D3 dopamine receptor; max activation, %; 410,000 tested, 0.58% active; D3R DiscoveRx beta-arrestin cells, luminescence, 90 min; in the data active means max activation above about 30%; further: 0% is about no effect
Target sequence (P35462 whole entry, looked up): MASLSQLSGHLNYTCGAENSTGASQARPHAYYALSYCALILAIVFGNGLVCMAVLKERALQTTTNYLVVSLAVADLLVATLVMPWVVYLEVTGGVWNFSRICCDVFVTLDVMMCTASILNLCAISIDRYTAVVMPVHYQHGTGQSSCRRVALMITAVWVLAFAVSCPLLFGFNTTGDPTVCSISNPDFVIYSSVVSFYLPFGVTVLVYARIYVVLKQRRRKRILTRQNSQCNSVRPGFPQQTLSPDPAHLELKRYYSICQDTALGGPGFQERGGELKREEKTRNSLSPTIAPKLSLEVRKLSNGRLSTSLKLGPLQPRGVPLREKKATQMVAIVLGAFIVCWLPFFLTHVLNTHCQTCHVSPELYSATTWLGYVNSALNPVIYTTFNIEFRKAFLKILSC
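Agonist-mode cell screen: cells plated at 1500/well and incubated overnight at 37 °C, then exposed to library compounds for 90 min at 37 °C. Detection reagent was added for 30–60 min at room temperature, and luminescence was read.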
D1 ag = agonists of human D1 dopamine receptor; 360,000 tested, 1% active; AID 504660; HEK293 T-REx D1 cells, calcium flux, agonist mode; activation, % at 2 µM; in the data active means activation above about 30%; further: 0% is about no effect
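Tetracycline-induced HEK293 TREx D1 cells, force-coupled to calcium signalling, were dye-loaded with a no-wash calcium kit. Compound was pin-added after a 10 s baseline. Fluorescence was read kinetically at 1 cycle/s for 180 s, with calcium rises flagged as agonism.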
D1 antag = blocks dopamine activation of the human D1 receptor | P21728 | AID 504652 | 360,000 tested, 3.2% active | HEK293 TREx D1 cells, calcium flux, dopamine EC80; hits give low values | activity change, negative = inhibition, % at 10 µM; in the data active means activity change below about -30%; further: on the % scale 0 is the no-effect control and ±100 the full control effect
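Cells carrying a force-coupled, tetracycline-inducible human D1 receptor report calcium flux. Each well gets a 10 s baseline, compound with 180 s monitoring, then an EC80 dopamine stimulus with a second 180 s kinetic read.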
D3 antag = D3 dopamine receptor (human) antagonism | D3R cells, DiscoveRx beta-arrestin luminescence, antagonist mode; hits give low values | max response, negative = inhibition, % | 360,000 tested, 2.5% active | AID 652054; in the data active means max response below about -50%; inconclusive means no clear call, values can overlap the other calls; further: on the % scale 0 is the no-effect control and ±100 the full control effect
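Cells expressing the human receptor were seeded at 1500 cells/well, incubated overnight at 37 degrees C in 5% CO2, then exposed to library compounds with dopamine controls for 90 minutes at 37 degrees C before luminescent detection.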
* hit, by the source's call; ! = not confirmed by another sample. Hits are enriched below; roughly 6% of the tested compounds scored in any of these assays.

What do the screens show for `CCOc1ccc(CC(=O)Nc2cccc(-c3nc4cccnc4s3)c2C)cc1`?
D1 potentiator: 1; DRD3 agonist: -7; D1 ag: 4; D1 antag: -24

What do the screens show for `CCn1c(=O)c2sccc2n2c(CCCC(=O)Nc3ccc(Oc4ccccc4)cc3)nnc12`?
D1 potentiator: 0; DRD3 agonist: 6; D1 ag: 4; D1 antag: -3

What do the screens show for `CN(C)CCn1c(=O)n(Cc2ccco2)c(=O)c2c3c(sc21)CCCCC3`?
D1 potentiator: -8; DRD3 agonist: 2; D1 ag: 2; D1 antag: 17; D3 antag: -4

What do the screens show for `COC(=O)c1c(N(S(C)(=O)=O)S(C)(=O)=O)sc2c1CCN(c1ncc(C(F)(F)F)cc1Cl)C2`?
D1 potentiator: -3; DRD3 agonist: 3; D1 ag: 6; D1 antag: -2; D3 antag: 5

What do the screens show for `O=[N+]([O-])c1ccc(/C=N/NC(=S)Nc2ccc(Cl)cc2Cl)s1`?
D1 potentiator: -3; DRD3 agonist: -19; D1 ag: 5; D1 antag: -21; D3 antag: -56*

Results for OC(c1ccc(CN2CCCCC2)cc1)c1ncc(-c2ccccc2)[nH]1 (stereo not drawn) ?
DRD3 agonist: -15; D3 antag: -107*

How did O[C@@H]1CN(Cc2cccs2)[C@@H](c2ccccc2)C[C@H]1n1cc(-c2ccc(F)cc2)nn1 do in these assays?
DRD3 agonist: -8; D3 antag: inconclusive

Results for O=C(Cc1ccccc1)Nc1sc2c(c1C(=O)Nc1ccc(Cl)cc1)CCOC2 ?
D1 potentiator: 0; D1 ag: 1; D1 antag: -1

How did CCCCNc1nc2c(S(=O)(=O)c3ccc(C)c(C)c3)nnn2c2ccsc12 do in these assays?
D1 potentiator: -8; DRD3 agonist: 0; D1 ag: 1; D1 antag: -77*

Results for COc1cccc(CNc2nc3cc(-c4ccsc4)sc3c(=O)n2C)c1OC ?
DRD3 agonist: 14; D3 antag: 58

What do the screens show for `COc1ccccc1Cc1nc2ccccc2nc1SCC(=O)Nc1ccc2c(c1)OCO2`?
D1 potentiator: -2; DRD3 agonist: -10; D1 ag: 2; D1 antag: 4

What do the screens show for `Cn1cc(CN2CCC(n3nccc3NC(=O)c3ccccc3Cl)CC2)c2ccccc21`?
D1 potentiator: -6; DRD3 agonist: -5; D1 ag: 9; D1 antag: -12; D3 antag: -52*

What do the screens show for `CCOc1ccc(NC(=O)CN2CCN(C(=O)c3ccco3)CC2)cc1S(=O)(=O)N1CCCC1`?
D1 potentiator: 3; DRD3 agonist: 40*; D1 ag: 0; D1 antag: -6; D3 antag: -9

How did CCOC(=O)c1ccc(CN(Cc2ccc(OC)cc2)S(=O)(=O)c2cccc(C(F)(F)F)c2)cc1 do in these assays?
D1 potentiator: -1; DRD3 agonist: -9; D1 ag: 12; D1 antag: -3

How did Cc1cn2c(=O)cc(COc3ccc(NC(=O)c4ccc(C(C)(C)C)cc4)cc3)nc2s1 do in these assays?
D1 potentiator: -1; DRD3 agonist: 51*; D1 ag: 2; D1 antag: -22

What do the screens show for `CS(=O)(=O)c1cc(N2CCOCC2)ccc1CNC[C@H]1O[C@@H](n2cnc3c(=O)[nH]c(N)nc32)[C@H](O)[C@@H]1O`?
DRD3 agonist: 10; D3 antag: 21

How did CCc1ccc(NC(=O)C(=O)NCC(c2cccnc2)N2CCN(c3ccc(F)cc3)CC2)cc1 (stereo not drawn) do in these assays?
D1 potentiator: -2; DRD3 agonist: 5; D1 ag: 15; D1 antag: -11

What do the screens show for `C[C@]12CCC(=O)C=C1C=C[C@@H]1[C@@H]2CC[C@@]2(C)[C@H]1CC[C@@]21CCC(=O)O1`?
D1 potentiator: -6; DRD3 agonist: 4; D1 ag: 2; D1 antag: -34*; D3 antag: -1

How did COc1cccc(NC(=O)CCc2nnc3n(CC(C)C)c(=O)c4ccccc4n23)c1 do in these assays?
D1 potentiator: -3; DRD3 agonist: 19; D1 ag: -1; D1 antag: 7

How did CCOC(=O)c1noc2ncnc(N3CCN(c4ccccc4OC)CC3)c12 do in these assays?
D1 potentiator: 1; DRD3 agonist: -11; D1 ag: 1; D1 antag: -15

How did CCN=c1scc(C)n1/N=C/c1ccc(O)c(O)c1O do in these assays?
D1 potentiator: -1; DRD3 agonist: 9; D1 ag: 0; D1 antag: -1; D3 antag: -7

Results for CC(=O)c1c(C)n(-c2ccccc2)c2ccc(O)cc12 ?
D1 potentiator: -6; DRD3 agonist: 2; D1 ag: 0; D1 antag: -38*; D3 antag: 13

Results for CCOc1cc(CNCCc2c[nH]c3ccccc23)cc(Cl)c1OCC(N)=O ?
D1 potentiator: -6; DRD3 agonist: -16; D1 ag: 22; D1 antag: -1; D3 antag: inconclusive

How did CCOc1ccccc1CN1CCN(C/C=C/c2ccc(OC)cc2)CC1CCO (stereo not drawn) do in these assays?
D1 potentiator: -6; DRD3 agonist: -25; D1 ag: 12; D1 antag: -26; D3 antag: inconclusive

Results for CCSC1=NC2(CCN(C(=O)NC3CCCCC3)CC2)N=C1c1ccc(OC)cc1 ?
D1 potentiator: 5; DRD3 agonist: -8; D1 ag: 0; D1 antag: 5

How did CN1CCN(S(=O)(=O)c2ccc(NC(=O)c3ccccc3Cl)cc2)CC1 do in these assays?
D1 potentiator: -9; DRD3 agonist: -3; D1 ag: 0; D1 antag: -33*; D3 antag: 4

Results for CCCCn1c(SCC(=O)O)nc2ccccc21 ?
D1 potentiator: -1; DRD3 agonist: -11; D1 ag: 4; D1 antag: 1; D3 antag: -80*

What do the screens show for `CCc1ccc(NC(=O)CC2C(=O)OCCN2CC)cc1` (stereo not drawn)?
D1 potentiator: -5; DRD3 agonist: -14; D1 ag: -1; D1 antag: -75*

How did O=C(COC(=O)CSc1nnc(-c2ccc(Cl)cc2)o1)NCc1ccc2c(c1)OCO2 do in these assays?
D1 potentiator: -17; DRD3 agonist: 0; D1 ag: 4; D1 antag: -36*; D3 antag: 40

Results for COC(=O)CC#N ?
D1 potentiator: -4; DRD3 agonist: 18; D1 ag: 7; D3 antag: 3

How did CC(=O)Nc1ccc2c(c1)OCCOCCOc1cc(NC(C)=O)ccc1OCCOCCOCCO2 do in these assays?
D1 potentiator: -3; D1 ag: 1; D1 antag: -70*

Results for CCOC(=O)c1c(CN2CCN(C)CC2)n(C)c2cc(Br)c(OC)cc12 ?
D1 potentiator: 8; DRD3 agonist: -58; D1 ag: 5; D1 antag: -10; D3 antag: inconclusive

How did O=C(COc1ccc(F)c(Cl)c1)Nc1ccc(N2CCOCC2)cc1 do in these assays?
DRD3 agonist: -6; D3 antag: 6

What do the screens show for `CN1Cc2c(N)cccc2C(c2ccccc2)C1` (stereo not drawn)?
D1 potentiator: -2; DRD3 agonist: -21; D1 ag: 4; D1 antag: -1; D3 antag: -63*!

Screening results as filed in PubChem BioAssay.
